# AmpC inh no detg: qHTS Inhibitors of AmpC Beta-Lactamase (assay without detergent) | Potency, µM (series often up to 57.1 µM), without a hit: at the top dose activity change, negative = inhibition, actives largely listed as inhibitors | P00811 | AID 485341, 2010 | actives 0.52% (n = 330,000) | AmpC nitrocefin hydrolysis, absorbance 480 nm, 0.0001% Triton;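 also: plate controls were no compound for no effect and no enzyme for full effect; nearly all actives have a fitted effect of over 20% in size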
# Target sequence (P00811 whole entry, looked up): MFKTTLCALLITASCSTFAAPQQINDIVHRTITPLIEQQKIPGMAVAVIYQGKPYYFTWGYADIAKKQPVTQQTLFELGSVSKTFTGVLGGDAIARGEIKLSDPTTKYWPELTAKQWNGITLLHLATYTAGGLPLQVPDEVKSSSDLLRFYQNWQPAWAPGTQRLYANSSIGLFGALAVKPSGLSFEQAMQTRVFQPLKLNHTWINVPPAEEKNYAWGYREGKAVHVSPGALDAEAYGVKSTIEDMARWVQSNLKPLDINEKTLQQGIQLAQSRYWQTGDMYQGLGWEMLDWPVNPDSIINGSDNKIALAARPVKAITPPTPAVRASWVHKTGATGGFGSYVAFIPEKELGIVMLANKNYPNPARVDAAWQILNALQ
#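 AmpC (5.3 nM in the dispensed reagent) in 20 mM phosphate pH 7.0 with 0.01% (detergent screen) or 0.0001% Triton X-100 was preincubated with compounds for 15 min at room temperature. Nitrocefin was then added from an 800 uM solution, and hydrolysis was followed at 480 nm.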
# AMA1 RON2 block: qHTS for Inhibitors of AMA1-RON; Towards Development of Antimalarial Drug Lead: Primary Screen. Plasmodium falciparum AMA1 (3D7) - RON2 peptide interaction. AlphaScreen AMA1-biotinylated RON2 peptide binding. Potency, µM (doses to about 58.2 µM), without a hit: top-dose activity change, negative = inhibition, actives largely listed as inhibitors. actives 0.2% (n = 360,000). AID 720542, 2013;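 also: 0% = vehicle wells and -100% = peptide control; nearly all actives have a fitted effect of over 45% in size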
#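 AMA1 (3D7) with his tag at 25 nM final met compounds first, then biotinylated RON2 peptide at 25 nM; detection used donor plus acceptor beads, 10 µg/mL apiece, read by AlphaScreen after 30 min at room temperature.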
# FMDV inh: High Throughput Screening for Foot and Mouth Disease Virus Antivirals | FMDV antiviral cell-based qHTS | Potency, µM (doses to about 57.9 µM), without a hit: at the top dose activity change, negative = inhibition, most hits filed as inhibitors | actives 1.2% (n = 410,000) | AID 1159524, 2015; calls by dose curve; tested in HEK293T cells; also: read-out not given here; nearly all actives have a fitted effect of over 45% in size
# Sm TGR inh: qHTS Assay for the Inhibitors of Schistosoma Mansoni Peroxiredoxins | purified TGR, DTNB reduction, TNB absorbance 405 nm | actives 3% (n = 360,000) | Potency, µM (titrated, usually from 114 µM), for inactives: at the top dose activity change, negative = inhibition, actives largely listed as inhibitors | Schistosoma mansoni thioredoxin glutathione reductase (TGR), Q962Y6; also: nearly all actives have a fitted effect of over 60% in size
#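 First, TGR (20 nM dispensed) and NADPH were mixed with compound. Second, a 15 min room-temperature incubation followed. Third, further NADPH and then DTNB were added to start the reaction. Finally, TNB absorbance was monitored kinetically.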
# AmpC detergent: qHTS Inhibitors of AmpC Beta-Lactamase (assay with detergent); Potency, µM (series often up to 114 µM), without a hit: top-dose activity change, negative = inhibition, hits mostly inhibitors; AmpC hydrolysis of nitrocefin, absorbance 480 nm, 0.01% Triton; actives 0.041% (n = 370,000); P00811; AID 485294, 2010;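 also: 0% = no-compound wells and -100% = no-enzyme wells; nearly all actives have a fitted effect of over 25% in size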
#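 20 mM phosphate pH 7.0 + 0.01% (detergent screen) or 0.0001% Triton X-100; 5.3 nM AmpC reagent; cpd preinc 15 min RT; nitrocefin (800 uM stock) to start; A480 q20 s × 4 min; Activity was normalised to no-enzyme and no-compound control wells.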
# * hit, by the source's call; ? = inconclusive; nt = no result given; [ ] = dose if it differs, or a comment. Compounds with a hit are over-represented: about 4.1% of the library has one in this group of screens. Unless noted, calls follow the shape of the dose curve; as a rule, active = well fitted curve in the direction sought with a large enough effect; inconclusive = small, poorly fitted or top-dose-only effect, or another doubt; inactive = no such curve, though single readings can be large; an effect the other way counts as inactive or inconclusive. Unless noted, % is scaled to controls: 0 for no effect and ±100 for the full control effect; potency is read from the fitted curve at half-maximal effect.
SMILES,AmpC inh no detg,AMA1 RON2 block,FMDV inh,Sm TGR inh,AmpC detergent
Cc1cc2c(n1-c1ccc(C(=O)O)cc1)CCCCC2,-17.8%,nt,nt,25.1µM*,-3.9%
CC(=O)Nc1ccc(NC(=O)CSc2nc(N)c(NC(=O)c3ccccc3F)c(=O)[nH]2)cc1,-10.4%,-9.2%,-8.6%,89.1µM*,-13.0%
COc1ccc(S(=O)(=O)c2c(N)n(Cc3ccco3)c3nc4ccccc4nc23)cc1,-35.4%,?,70.4%,?,-0.6%
Cc1ccccc1S(=O)(=O)Cc1ccc(C(=O)O)o1,-3.5%,-1.0%,nt,-30.7%,-3.7%
O=C1NC(=O)c2c1c(-c1ccccc1)cc1[nH]c3ccc(O)cc3c21,nt,nt,-34.9%,nt,nt
O=C(/C=C/c1ccco1)NCCCN1CCOCC1,2.7%,2.9%,-5.4%,11.2µM*,-4.0%
O=C(NCCc1ccc(F)cc1)C(=O)NCC(c1cccs1)S(=O)(=O)c1cccs1 (centres undefined),nt,nt,?,?,0.3%
CCn1cc(C(=O)OCC(=O)Nc2cc(OC)cc(OC)c2)c(=O)c2ccc(C)nc21,nt,nt,-13.4%,3.7%,10.0%
CCOC(=O)c1c(C)[nH]c(CCC(=O)NCc2ccccc2Cl)c1C,nt,nt,12.4%,-5.2%,0.0%
Nc1c(Cl)cc(C2=NCCn3c2c2ccc([N+](=O)[O-])cc2[n+]3[O-])cc1Cl,-5.3%,26.0%,-15.3%,39.8µM*,-4.6%
COc1ccc(-n2c(O)c(/C=C3\C=Nc4ccc(Br)cc43)c(=O)[nH]c2=O)cc1,-30.0%,-10.7%,15.8µM*,?,?
O=C(Nc1cccc(-n2cnnn2)c1)c1cc(Cl)ccc1Cl,-25.2%,-8.0%,0.0%,-8.0%,1.7%
NS(=O)(=O)c1ccc(NC(=O)/C=C/c2cn(-c3ccccc3)nc2-c2cccc(Cl)c2)cc1,2.51µM*,-19.9%,1.3%,nt,-8.7%
Cc1ccc(C(C)C)c(OCCCn2ccnc2C)c1,40.4%,-28.1%,-24.7%,89.1µM*,-13.5%
COc1ccc(CCNC(=O)C(=O)NCC(c2ccco2)S(=O)(=O)c2cccs2)cc1 (centres undefined),nt,nt,-5.3%,31.6µM*,-0.7%
Cc1ccccc1S(=O)(=O)Cc1ccc(C(=O)NC2CC2)o1,-6.9%,-1.4%,-21.4%,-1.3%,7.0%
CCCCC(=O)Nc1c(C(=O)N2CCN(c3ccccc3)CC2)oc2ccccc12,nt,nt,44.3%,-2.8%,23.0%
CC(=O)n1c(=O)c2ccccc2c(=O)n1-c1ccccc1,-7.6%,2.7%,-8.7%,31.6µM*,0.9%
O=S1(=O)CC=C(CSC(=S)NC2CCS(=O)(=O)C2)C1 (centres undefined),-4.3%,13.8%,11.2µM*,nt,0.9%
CC1(C)CC(=O)C(C=NCCN2CCN(C3CC(=O)N(c4ccc(Br)cc4)C3=O)CC2)=C(O)C1 (centres undefined),56.8%,51.4%,-22.7%,50.1µM*,-4.3%
COc1ccc(NC2CC(=O)N(C(C)C)C2=O)cc1 (centres undefined),-18.7%,6.5%,13.2%,7.94µM*,?
CC1(C)CC(C(CCN(Cc2ccccc2)C(=O)c2ccco2)c2ccc(F)cc2)CCO1 (centres undefined),151.3%,-21.1%,14.1µM*,-9.3%,-8.3%
COc1ccccc1-c1ccnc(-n2ncc(C(=O)NCC3(N4CCOCC4)CCCC3)c2C)n1,nt,nt,-3.0%,nt,nt
COc1ccc(-c2csc(NC(=O)c3c(C)noc3C)n2)cc1F,-4.3%,-1.0%,39.8µM*,-1.2%,-8.1%
COCCn1c(=O)cnc2cnc(Oc3ccccc3)nc21,nt,nt,-11.7%,nt,nt
CCc1ccc(CNC(=O)c2cnc(N3CCCCC3)c3ccccc23)cc1,nt,nt,0.0%,-4.5%,-1.2%
CCn1c(C(=O)NCc2cc(Br)ccc2OC)cc2oc3ccccc3c21,nt,nt,-17.9%,-0.3%,-10.8%

# Bioassay records (PubChem)
